Data published in the supplement of paper PMC10849652.
The full data set covers some 7,900 targets. This sample favours those with a hit. About 0.6% of all pairs of compound and target were hits.

Key:
Assay in all cases: log2 fold change, soluble protein after heating vs DMSO (PISA); higher = thermal stabilisation; K562 cells, 10 uM, 30 min; active = over 0.2 and 3.5 SD of the protein, either way, in both replicates (recomputed)
[1] = compound: COC1=CC=C(C=C1)CN2C=CC3=C2C=C(C=C3)C(=O)NO
How it was run: (§1)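 K562 cells at 2×10^6 cells/mL were exposed to 10 μM compound for 30 min, then aliquots were heated for 3 min across 48°C-58°C, pooled, and extracted in PBS containing 0.5% NP-40 at 4°C. The supernatant after 21,000xg for 90 min was taken as soluble protein and measured by TMTpro 16plex LC-MS/MS with channel sums equalised. Thermal stability is reported relative to control samples, with values from duplicates. Fold changes are given on a log2 scale.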

filanesib = compound: CON(C)C(=O)N1N=C(c2cc(F)ccc2F)S[C@@]1(CCCN)c1ccccc1 [filanesib]
How it was run: as §1

zotarolimus = compound: CO[C@H]1C[C@@H]2CC[C@@H](C)[C@@](O)(O2)C(=O)C(=O)N2CCCC[C@H]2C(=O)O[C@H]([C@H](C)C[C@@H]2CC[C@H](n3cnnn3)[C@H](OC)C2)CC(=O)[C@H](C)/C=C(\C)[C@@H](O)[C@@H](OC)C(=O)[C@H](C)C[C@H](C)/C=C/C=C/C=C/1C [zotarolimus]
How it was run: as §1

idasanutlin = compound: COc1cc(C(=O)O)ccc1NC(=O)[C@@H]1N[C@@H](CC(C)(C)C)[C@](C#N)(c2ccc(Cl)cc2F)[C@H]1c1cccc(Cl)c1F [idasanutlin]
How it was run: as §1

alisertib = compound: COc1cc(Nc2ncc3c(n2)-c2ccc(Cl)cc2C(c2c(F)cccc2OC)=NC3)ccc1C(=O)O [alisertib]
How it was run: as §1

[2] = compound: COc1cc2nc(-c3cc(F)ccc3O)nc(N[C@@H]3CNC[C@H]3C(C)(C)O)c2cc1OC
How it was run: as §1

gefitinib = compound: COc1cc2ncnc(Nc3ccc(F)c(Cl)c3)c2cc1OCCCN1CCOCC1 [gefitinib]
How it was run: as §1

[3] = compound: COc1cccc2cc(-c3nc([C@H]4CC[C@H](C(=O)O)CC4)n4ncnc(N)c34)[nH]c12
How it was run: as §1

lapatinib = compound: CS(=O)(=O)CCNCc1ccc(-c2ccc3ncnc(Nc4ccc(OCc5cccc(F)c5)c(Cl)c4)c3c2)o1 [lapatinib]
How it was run: as §1

pictilisib = compound: CS(=O)(=O)N1CCN(Cc2cc3nc(-c4cccc5[nH]ncc45)nc(N4CCOCC4)c3s2)CC1 [pictilisib]
How it was run: as §1

[4] = compound: CS(=O)(=O)c1ccc(-c2cnc(N)c(C(=O)Nc3ccccc3)n2)cc1
How it was run: as §1

crizotinib = compound: C[C@@H](Oc1cc(-c2cnn(C3CCNCC3)c2)cnc1N)c1c(Cl)ccc(F)c1Cl [crizotinib]
How it was run: as §1

[5] = compound: C[C@@H]1COCCN1C2=NC(=NC(=C2)C3(CC3)S(=O)(=O)C)C4=C5C=CNC5=CC=C4
How it was run: as §1

[6] = compound: C[C@H](C1=CC=C(C=C1)C(=O)NC2=C3C=CNC3=NC=C2)N
How it was run: as §1

duvelisib = compound: C[C@H](Nc1ncnc2nc[nH]c12)c1cc2cccc(Cl)c2c(=O)n1-c1ccccc1 [duvelisib]
How it was run: as §1

gandotinib = compound: Cc1cc(Nc2cc(CN3CCOCC3)c3nc(C)c(Cc4ccc(Cl)cc4F)n3n2)n[nH]1 [gandotinib]
How it was run: as §1

tozasertib = compound: Cc1cc(Nc2cc(N3CCN(C)CC3)nc(Sc3ccc(NC(=O)C4CC4)cc3)n2)n[nH]1 [tozasertib]
How it was run: as §1

[7] = compound: Cc1cc(SCc2sc(-c3ccc(C(F)(F)F)cc3)nc2C)ccc1OCC(=O)O
How it was run: as §1

doramapimod = compound: Cc1ccc(-n2nc(C(C)(C)C)cc2NC(=O)Nc2ccc(OCCN3CCOCC3)c3ccccc23)cc1 [doramapimod]
How it was run: as §1

ispinesib = compound: Cc1ccc(C(=O)N(CCCN)[C@@H](c2nc3cc(Cl)ccc3c(=O)n2Cc2ccccc2)C(C)C)cc1 [ispinesib]
How it was run: as §1

Measured: log2 fold change

HMGB3 (UniProt O15347)
inactive: [1] 0.037 | filanesib -0.001 | zotarolimus 0.012 | idasanutlin 0.045 | alisertib -0.064 | [2] -0.031 | gefitinib -0.033 | [3] 0 | lapatinib 0.062 | pictilisib -0.044 | [4] 0.045 | crizotinib 0.026 | [5] -0.018 | [6] -0.071 | duvelisib 0.01 | gandotinib 0.01 | tozasertib 0.029 | [7] -0.001 | doramapimod 0.002 | ispinesib 0.1

GEMIN5 (UniProt Q8TEQ6)
inactive: [1] 0.017 | filanesib 0.037 | zotarolimus 0.039 | idasanutlin -0.024 | alisertib -0.041 | gefitinib 0.013 | [3] -0.035 | lapatinib 0.015 | pictilisib -0.021 | [4] -0.004 | crizotinib -0.047 | [5] 0.038 | [6] 0.02 | duvelisib -0.006 | gandotinib -0.082 | tozasertib 0.016 | [7] 0.055 | doramapimod -0.001 | ispinesib -0.088
active: [2] -0.235

GLUD2 (UniProt P49448)
inactive: [1] -0.041 | filanesib -0.032 | zotarolimus 0.123 | idasanutlin -0.07 | alisertib -0.06 | [2] -0.003 | gefitinib 0.061 | [3] 0.023 | lapatinib 0.191 | pictilisib 0.216 | [4] 0.102 | crizotinib 0.003 | [5] 0.011 | [6] -0.062 | duvelisib 0.191 | gandotinib 0.064 | tozasertib -0.095 | [7] 0.016 | doramapimod 0.041 | ispinesib 0

GATD1 (UniProt Q8NB37)
UniProt Q8NB37, sequence (Q8NB37 whole entry, looked up): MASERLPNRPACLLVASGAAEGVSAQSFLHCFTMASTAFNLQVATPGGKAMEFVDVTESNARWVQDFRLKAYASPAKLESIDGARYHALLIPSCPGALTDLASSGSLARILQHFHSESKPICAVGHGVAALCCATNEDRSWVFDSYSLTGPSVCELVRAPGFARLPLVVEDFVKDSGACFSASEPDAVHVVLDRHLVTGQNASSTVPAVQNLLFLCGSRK
inactive: [1] -0.104 | filanesib 0.022 | zotarolimus -0.004 | idasanutlin -0.038 | alisertib -0.001 | [2] 0.018 | gefitinib -0.014 | [3] 0.052 | lapatinib -0.064 | pictilisib 0.08 | [4] -0.026 | crizotinib 0.023 | [5] -0.256 | [6] 0.012 | duvelisib 0.124 | gandotinib 0.052 | tozasertib -0.075 | [7] 0.033 | doramapimod 0.163 | ispinesib -0.005

GTF2H3 (UniProt Q13889)
UniProt Q13889, sequence (Q13889 whole entry, looked up): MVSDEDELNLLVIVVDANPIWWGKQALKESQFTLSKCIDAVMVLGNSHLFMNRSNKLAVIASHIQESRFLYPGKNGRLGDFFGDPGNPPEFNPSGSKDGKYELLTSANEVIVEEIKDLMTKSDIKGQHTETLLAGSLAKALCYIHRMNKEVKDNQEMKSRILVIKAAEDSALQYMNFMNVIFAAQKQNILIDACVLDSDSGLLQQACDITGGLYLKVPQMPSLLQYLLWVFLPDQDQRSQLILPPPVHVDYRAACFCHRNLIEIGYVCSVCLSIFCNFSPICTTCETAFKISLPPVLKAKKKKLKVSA
inactive: [1] -0.031 | filanesib 0.062 | zotarolimus -0.04 | idasanutlin -0.077 | alisertib -0.155 | [2] 0.016 | gefitinib 0 | [3] 0.041 | lapatinib 0.056 | pictilisib -0.089 | [4] 0.061 | crizotinib 0.049 | [5] -0.012 | [6] -0.003 | duvelisib -0.047 | gandotinib -0.012 | tozasertib -0.031 | [7] -0.2 | doramapimod 0.021 | ispinesib 0.023

FIS1 (UniProt Q9Y3D6)
UniProt Q9Y3D6, sequence (Q9Y3D6 whole entry, looked up): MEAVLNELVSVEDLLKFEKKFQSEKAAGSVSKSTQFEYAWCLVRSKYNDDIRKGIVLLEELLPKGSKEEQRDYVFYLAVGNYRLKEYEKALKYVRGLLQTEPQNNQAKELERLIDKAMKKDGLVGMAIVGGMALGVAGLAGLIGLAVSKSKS
inactive: [1] -0.016 | filanesib -0.008 | zotarolimus 0.153 | idasanutlin -0.047 | alisertib -0.034 | [2] 0.061 | gefitinib -0.025 | [3] 0.069 | lapatinib 0.008 | pictilisib 0.071 | [4] -0.017 | crizotinib 0.045 | [5] 0.037 | duvelisib -0.143 | gandotinib 0.032 | tozasertib 0.079 | [7] 0.071 | doramapimod 0.02 | ispinesib -0.007
active: [6] -0.286

HNRNPUL1 (UniProt Q9BUJ2)
inactive: [1] 0.033 | filanesib 0.047 | zotarolimus -0.043 | idasanutlin 0.03 | alisertib 0.01 | [2] 0.023 | gefitinib -0.02 | [3] 0.009 | lapatinib 0.031 | pictilisib 0.014 | [4] 0.007 | crizotinib -0.023 | [5] -0.016 | [6] 0.147 | duvelisib -0.036 | gandotinib 0.049 | tozasertib 0.039 | [7] 0.085 | doramapimod -0.025 | ispinesib -0.019

FKBP4 (UniProt Q02790)
UniProt Q02790, sequence (Q02790 whole entry, looked up): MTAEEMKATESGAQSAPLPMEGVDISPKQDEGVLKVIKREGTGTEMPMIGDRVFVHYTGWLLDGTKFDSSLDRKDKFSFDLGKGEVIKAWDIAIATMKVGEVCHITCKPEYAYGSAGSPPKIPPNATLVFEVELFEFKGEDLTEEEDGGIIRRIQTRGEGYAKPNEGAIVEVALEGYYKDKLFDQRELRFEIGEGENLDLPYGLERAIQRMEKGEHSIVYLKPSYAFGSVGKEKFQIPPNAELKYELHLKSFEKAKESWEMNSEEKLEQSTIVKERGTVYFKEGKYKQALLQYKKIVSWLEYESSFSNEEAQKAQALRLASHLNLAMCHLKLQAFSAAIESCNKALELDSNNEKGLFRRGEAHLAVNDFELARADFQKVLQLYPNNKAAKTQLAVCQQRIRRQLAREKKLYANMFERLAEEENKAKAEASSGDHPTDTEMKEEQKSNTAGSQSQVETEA
inactive: [1] 0.015 | filanesib -0.066 | zotarolimus 0.077 | idasanutlin -0.048 | alisertib -0.018 | [2] 0.031 | gefitinib 0.008 | [3] 0.009 | lapatinib -0.062 | pictilisib 0.027 | [4] 0.013 | crizotinib -0.008 | [5] 0.042 | [6] -0.068 | duvelisib 0.019 | gandotinib -0.105 | tozasertib -0.005 | [7] 0.077 | doramapimod -0.052 | ispinesib -0.017

IFRD1 (UniProt O00458)
inactive: [1] -0.07 | filanesib -0.017 | zotarolimus 0.071 | idasanutlin -0.042 | alisertib -0.008 | [2] -0.25 | gefitinib 0.199 | [3] 0.253 | lapatinib 0.069 | pictilisib 0.214 | [4] 0.347 | crizotinib 0.004 | [6] 0.013 | duvelisib 0.002 | gandotinib 0.104 | tozasertib 0.035 | [7] -0.003 | doramapimod 0 | ispinesib -0.006
active: [5] 0.37

HECTD1 (UniProt Q9ULT8)
UniProt Q9ULT8, sequence (Q9ULT8 whole entry, looked up): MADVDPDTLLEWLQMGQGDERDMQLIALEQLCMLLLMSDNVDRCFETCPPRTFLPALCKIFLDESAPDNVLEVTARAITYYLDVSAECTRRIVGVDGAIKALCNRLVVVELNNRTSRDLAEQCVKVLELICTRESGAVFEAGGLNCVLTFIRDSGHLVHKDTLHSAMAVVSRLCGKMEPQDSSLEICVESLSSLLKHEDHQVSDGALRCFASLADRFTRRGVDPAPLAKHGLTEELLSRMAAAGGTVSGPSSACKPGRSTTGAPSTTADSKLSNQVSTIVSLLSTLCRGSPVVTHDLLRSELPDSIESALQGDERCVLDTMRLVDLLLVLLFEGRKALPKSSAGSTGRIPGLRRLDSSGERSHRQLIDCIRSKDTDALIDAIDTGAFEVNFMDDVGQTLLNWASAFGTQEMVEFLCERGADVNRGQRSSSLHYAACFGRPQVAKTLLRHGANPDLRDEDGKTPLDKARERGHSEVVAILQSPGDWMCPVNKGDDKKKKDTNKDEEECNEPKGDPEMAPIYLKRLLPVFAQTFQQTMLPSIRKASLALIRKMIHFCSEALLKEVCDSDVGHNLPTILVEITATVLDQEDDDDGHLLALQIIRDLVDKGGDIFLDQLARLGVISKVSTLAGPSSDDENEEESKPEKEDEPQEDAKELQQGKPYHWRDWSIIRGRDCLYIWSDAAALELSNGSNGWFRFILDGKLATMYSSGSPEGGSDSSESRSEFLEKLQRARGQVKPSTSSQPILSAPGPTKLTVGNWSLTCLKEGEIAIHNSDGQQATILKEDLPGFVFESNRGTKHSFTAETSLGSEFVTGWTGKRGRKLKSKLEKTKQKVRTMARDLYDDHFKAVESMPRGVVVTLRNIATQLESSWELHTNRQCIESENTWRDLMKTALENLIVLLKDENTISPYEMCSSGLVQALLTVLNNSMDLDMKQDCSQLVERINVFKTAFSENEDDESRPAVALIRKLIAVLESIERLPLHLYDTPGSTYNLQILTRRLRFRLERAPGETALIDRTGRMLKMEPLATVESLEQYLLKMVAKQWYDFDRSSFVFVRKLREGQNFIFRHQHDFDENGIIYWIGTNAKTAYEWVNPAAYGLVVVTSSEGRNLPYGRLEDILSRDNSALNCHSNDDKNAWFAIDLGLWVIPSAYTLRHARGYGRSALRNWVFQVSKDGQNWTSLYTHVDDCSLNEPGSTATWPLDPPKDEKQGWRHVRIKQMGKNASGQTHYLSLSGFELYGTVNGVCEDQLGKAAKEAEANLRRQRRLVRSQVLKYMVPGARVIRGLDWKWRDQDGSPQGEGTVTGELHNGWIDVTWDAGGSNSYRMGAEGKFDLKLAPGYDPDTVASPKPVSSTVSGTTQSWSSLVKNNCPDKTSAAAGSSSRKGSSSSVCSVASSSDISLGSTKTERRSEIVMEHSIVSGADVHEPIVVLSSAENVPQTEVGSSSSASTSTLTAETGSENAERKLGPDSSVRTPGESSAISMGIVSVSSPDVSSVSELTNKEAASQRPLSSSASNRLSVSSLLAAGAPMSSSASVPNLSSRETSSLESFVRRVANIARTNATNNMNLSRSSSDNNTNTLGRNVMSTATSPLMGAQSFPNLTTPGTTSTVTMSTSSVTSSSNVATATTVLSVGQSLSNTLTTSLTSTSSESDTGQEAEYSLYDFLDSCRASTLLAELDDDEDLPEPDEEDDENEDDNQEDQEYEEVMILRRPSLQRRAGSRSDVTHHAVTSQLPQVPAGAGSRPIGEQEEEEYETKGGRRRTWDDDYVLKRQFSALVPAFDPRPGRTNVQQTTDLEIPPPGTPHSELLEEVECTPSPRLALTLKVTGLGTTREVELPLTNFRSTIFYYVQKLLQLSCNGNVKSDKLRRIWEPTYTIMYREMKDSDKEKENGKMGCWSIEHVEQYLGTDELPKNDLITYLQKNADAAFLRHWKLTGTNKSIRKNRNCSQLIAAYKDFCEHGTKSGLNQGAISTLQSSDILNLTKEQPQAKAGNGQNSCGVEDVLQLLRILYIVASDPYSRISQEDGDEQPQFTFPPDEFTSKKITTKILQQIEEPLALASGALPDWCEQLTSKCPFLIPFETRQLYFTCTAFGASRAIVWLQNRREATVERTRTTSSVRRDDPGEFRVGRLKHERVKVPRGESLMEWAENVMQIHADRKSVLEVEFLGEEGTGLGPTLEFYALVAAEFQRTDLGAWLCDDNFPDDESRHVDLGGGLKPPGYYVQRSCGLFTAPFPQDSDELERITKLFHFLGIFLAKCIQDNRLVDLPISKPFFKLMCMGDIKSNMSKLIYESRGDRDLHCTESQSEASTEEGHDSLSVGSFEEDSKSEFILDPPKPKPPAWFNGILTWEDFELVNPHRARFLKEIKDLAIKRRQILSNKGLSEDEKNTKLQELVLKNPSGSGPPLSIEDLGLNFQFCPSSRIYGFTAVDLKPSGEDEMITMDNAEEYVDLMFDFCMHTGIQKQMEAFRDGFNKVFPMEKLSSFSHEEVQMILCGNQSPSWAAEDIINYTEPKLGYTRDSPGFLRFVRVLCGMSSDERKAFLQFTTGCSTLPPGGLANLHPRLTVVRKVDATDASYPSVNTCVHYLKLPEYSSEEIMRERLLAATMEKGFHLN
inactive: [1] -0.039 | filanesib 0.091 | zotarolimus 0.023 | idasanutlin 0.047 | alisertib 0.087 | [2] -0.04 | gefitinib -0.016 | [3] -0.132 | lapatinib 0.096 | pictilisib 0.02 | [4] -0.034 | crizotinib 0.084 | [5] 0.129 | [6] 0.072 | duvelisib -0.091 | gandotinib -0.062 | tozasertib 0.002 | [7] 0.06 | doramapimod -0.062 | ispinesib -0.126

GDI1 (UniProt P31150)
inactive: [1] -0.073 | filanesib -0.043 | zotarolimus 0.01 | idasanutlin -0.056 | alisertib -0.067 | [2] 0.045 | gefitinib -0.011 | [3] 0.037 | lapatinib -0.032 | pictilisib -0.006 | [4] 0.018 | crizotinib 0.026 | [5] 0.061 | [6] -0.054 | duvelisib 0.014 | gandotinib -0.049 | tozasertib 0.004 | [7] -0.009 | doramapimod -0.027 | ispinesib 0.084

GBF1 (UniProt Q92538)
inactive: [1] -0.005 | filanesib 0.038 | zotarolimus 0.008 | idasanutlin -0.037 | alisertib -0.013 | [2] 0.025 | gefitinib -0.012 | [3] -0.054 | lapatinib -0.036 | pictilisib -0.036 | [4] -0.032 | crizotinib -0.131 | [5] 0.023 | [6] 0.08 | duvelisib -0.028 | gandotinib -0.197 | tozasertib 0.039 | [7] 0.041 | doramapimod 0.059 | ispinesib 0.012

GALNT4 (UniProt Q8N4A0)
UniProt Q8N4A0, sequence (Q8N4A0 whole entry, looked up): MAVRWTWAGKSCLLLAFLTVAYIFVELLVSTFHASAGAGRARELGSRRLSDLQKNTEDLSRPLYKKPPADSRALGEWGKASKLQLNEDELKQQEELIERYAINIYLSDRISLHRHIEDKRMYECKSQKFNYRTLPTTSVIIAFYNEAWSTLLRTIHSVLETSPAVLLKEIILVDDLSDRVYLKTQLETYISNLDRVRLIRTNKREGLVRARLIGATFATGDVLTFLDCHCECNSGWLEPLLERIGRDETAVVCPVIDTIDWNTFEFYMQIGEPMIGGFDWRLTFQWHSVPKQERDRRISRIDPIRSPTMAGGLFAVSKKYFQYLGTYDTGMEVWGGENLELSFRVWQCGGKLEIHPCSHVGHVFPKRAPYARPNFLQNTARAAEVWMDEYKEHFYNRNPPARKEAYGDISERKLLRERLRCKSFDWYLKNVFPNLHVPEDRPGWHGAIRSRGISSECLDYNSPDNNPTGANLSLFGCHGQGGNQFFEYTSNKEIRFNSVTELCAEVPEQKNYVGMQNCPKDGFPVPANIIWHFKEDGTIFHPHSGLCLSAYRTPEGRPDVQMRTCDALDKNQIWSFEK
inactive: [1] -0.029 | filanesib 0.066 | zotarolimus -0.017 | idasanutlin -0.099 | alisertib -0.015 | [2] 0.011 | gefitinib 0.025 | [3] 0.025 | lapatinib -0.028 | pictilisib 0.172 | [4] 0.047 | crizotinib -0.068 | [5] 0.156 | [6] 0.017 | duvelisib 0.09 | gandotinib -0.153 | tozasertib -0.028 | [7] 0.036 | doramapimod 0.013 | ispinesib 0.04

GTF2E2 (UniProt P29084)
UniProt P29084, sequence (P29084 whole entry, looked up): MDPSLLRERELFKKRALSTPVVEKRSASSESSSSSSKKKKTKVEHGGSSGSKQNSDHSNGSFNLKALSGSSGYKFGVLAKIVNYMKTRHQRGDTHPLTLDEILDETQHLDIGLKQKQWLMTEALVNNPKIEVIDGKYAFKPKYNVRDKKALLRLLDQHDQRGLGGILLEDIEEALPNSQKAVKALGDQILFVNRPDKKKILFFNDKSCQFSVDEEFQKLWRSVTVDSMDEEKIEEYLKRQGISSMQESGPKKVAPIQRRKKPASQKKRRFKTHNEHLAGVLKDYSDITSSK
inactive: [1] -0.014 | filanesib 0.034 | zotarolimus 0.027 | idasanutlin -0.03 | alisertib -0.027 | [2] 0 | gefitinib 0.009 | [3] -0.056 | lapatinib 0.022 | pictilisib 0.031 | [4] 0.037 | crizotinib 0.012 | [5] -0.029 | [6] -0.002 | duvelisib 0.051 | gandotinib -0.03 | tozasertib 0.02 | [7] 0.071 | doramapimod -0.025 | ispinesib -0.01

HTATIP2 isoform 3 (UniProt Q9BUP3)
UniProt Q9BUP3, sequence (Q9BUP3 whole entry, looked up): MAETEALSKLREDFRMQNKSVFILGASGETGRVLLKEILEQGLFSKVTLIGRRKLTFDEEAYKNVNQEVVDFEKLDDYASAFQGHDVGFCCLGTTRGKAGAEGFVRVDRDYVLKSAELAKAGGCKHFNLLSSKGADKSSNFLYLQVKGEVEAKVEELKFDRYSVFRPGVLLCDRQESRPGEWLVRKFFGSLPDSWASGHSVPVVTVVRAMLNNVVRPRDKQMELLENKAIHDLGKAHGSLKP
inactive: [1] -0.003 | filanesib -0.091 | idasanutlin -0.031 | alisertib -0.029 | [2] -0.131 | gefitinib 0.066 | [3] 0.054 | lapatinib -0.015 | pictilisib 0.137 | [4] 0.014 | crizotinib -0.106 | [5] 0.023 | [6] -0.145 | gandotinib 0.003 | tozasertib 0.013 | [7] 0.027 | doramapimod 0.003 | ispinesib -0.111
active: zotarolimus 0.364 | duvelisib 0.294

GCSH (UniProt P23434)
inactive: [1] -0.086 | filanesib -0.029 | zotarolimus 0.014 | idasanutlin -0.024 | alisertib 0.154 | [2] 0.03 | gefitinib 0.003 | [3] 0.001 | lapatinib -0.028 | pictilisib -0.078 | [4] -0.009 | crizotinib 0.073 | [5] 0.005 | [6] -0.022 | duvelisib -0.014 | gandotinib 0.043 | tozasertib 0.07 | [7] 0.026 | doramapimod 0.032 | ispinesib -0.057
